Source: ChEMBL document CHEMBL3988442, “University of Dundee, Small-Polar-MMV Screening Library” (2021)
Screen size: about 48,000 compounds; about 13,000 (27%) showed an effect of 50% or more. This is one part of the list.

These compounds were tested on Wolbachia pipientis (assay: Anti-Wolbachia Cell-Based Screen). Settings: 5 µM.
Assay type: functional
Design: scale not given: in the data most compounds retested in dose-response had high values

SMILES	Percent Effect [%]
Cc1c[nH]c(CN2CCCCC2CCN(C)C)c(C)c1=O (stereo not given)	-7.535
Cc1cnc2n(c1=O)C(CC(=O)NCc1ccc(F)cc1)CS2 (stereo not given)	120.7
Cc1ccc2c(c1)OCCCC2NC1CCN(C)CC1 (stereo not given)	11.04
CS(=O)(=O)c1ccc(O[C@H]2COCCN(C(=O)c3ccno3)C2)cc1	-17.98
CC(C)NC(=O)C1CN(Cc2cccs2)Cc2ccnn2C1 (stereo not given)	-1.449
CC(=O)N(C)c1nc(CN2CCOC(Cn3cc(C)cn3)C2)cs1 (stereo not given)	-3.323
Cc1ncncc1-c1ccnc(N)n1	103.4
O=C(NCC1CC1)C1=NOC2(CCN(Cc3ccc4c(c3)OCO4)C2)C1 (stereo not given)	-22.77
CC(=O)NCc1ccc(C(=O)N2CCCC2c2cnn(C)c2)s1 (stereo not given)	110.6
O=C(O)C(F)(F)F.O=C([C@@H]1C[C@@H]2CCN(Cc3ccoc3)C[C@H]2O1)N1CCCC1	103.1
CCC(=O)N(CCC(=O)O)Cc1ccc(F)c(F)c1	121.4
CC(C)S(=O)(=O)C(C)C(=O)NCc1ccccc1OCc1ccccc1 (stereo not given)	96.24
Cc1[nH]nc(CCC(=O)N2CCCC(OCc3cccnc3)C2)c1C (stereo not given)	1.428
Cc1cc(NC2CCN(Cc3ccccn3)CC2)n2nc(C)c(C)c2n1	3.019
CN1CC(=O)c2sc(NCCc3ccccc3)nc2C1	91.14
CCC(C)NC(=O)Cn1ccc2sc(C)cc2c1=O (stereo not given)	106.2
CNC(=O)C1CN(C(C)C)CCN1c1ncccn1 (stereo not given)	82.95
Cc1cccc(-c2nc(CN(Cc3cccs3)CC3CCCO3)no2)c1 (stereo not given)	0.4556
Cc1nn(C)c2c(N3CCN(C(=O)c4ccccc4)CC3)ncnc12	3.277
CCOCCNc1nc(-c2ccncc2)nc2c1CCNCC2	0.459

SMILES	Percent Effect [%]
CC(C)Oc1cccc(C(=O)C2CCCN(C(=O)c3ncn[nH]3)C2)c1 (stereo not given)	-4.294
Cc1nc(N2CCN(C(=O)c3cccs3)CC2)cc(-n2cccc2)n1	0.4402
CCN(C)CC1CCN(C(=O)NCCC2Cc3ccccc3C2)C1 (stereo not given)	-23.1
Fc1ccc(-c2nnc(CNC3CCc4ncnn4C3)o2)cc1 (stereo not given)	-10.58
c1cncc(O[C@H]2COCCN(C3CCC3)C2)c1	-11.18
O=C(NCc1cnc2n1CCN(Cc1nccs1)CC2)C1CCC1.O=C(O)C(F)(F)F	95.25
NC(=O)CN1CCC(c2cc(C(F)(F)F)n3ccnc3n2)CC1	134.1
Cc1nc(N)sc1C(=O)N[C@H]1CN(CCO)C[C@@H]1C1CC1	15.87
CC(C)c1nnc2n1CCN(CCCS(=O)(=O)c1ccccc1)C2	-6.679
CN1CCCN(S(=O)(=O)c2cn(C)cn2)c2cc(Cl)ccc21	-2.244
COc1ccc(Nc2ncccc2C#N)cc1N1CCCC1=O	9.755
CCC(C)(N)c1nc(C(C)C)cc(=O)[nH]1.Cl (stereo not given)	-2.59
COc1ncccc1CNC(=O)Nc1ccc(N(C)C)nc1	102.4
Cc1ccccc1-c1noc(C2CC(C(C)C)=NO2)n1 (stereo not given)	10.38
CC(C)C1CN(C(=O)c2ccncc2)CCS1 (stereo not given)	-8.547
O=C(OCCNc1ncccn1)c1ccc(Cl)s1	-0.7929
CC(C)C(=O)N(C)Cc1nc(N2CCCC2)ncc1-c1ccncc1.Cl	82.87
Cc1cc(C(F)(F)F)nc(CCNC(C)Cn2ccnc2)n1 (stereo not given)	111.3
O=C(O)C(F)(F)F.O=C1CCCN1Cc1ncn2c1CN(Cc1cccs1)CCC2	-6.025
CC(C)c1cc(NC(=O)CNC2CCCN(c3cccnn3)C2)on1 (stereo not given)	100.2

SMILES	Percent Effect [%]
CN(CC1(C)COC1)C(=O)c1cc(-c2cnn(C)c2)nc2ccccc12	150.1
CC(C)(C)c1cn(CC2CCCN(c3cnc4ccccc4n3)C2)nn1 (stereo not given)	0.2574
CC(C)(C)c1ncc(C(=O)NCCn2ccnc2)s1	-7.496
Cc1noc(CCCC(=O)N2CCN(C)CC2c2ccccc2)n1 (stereo not given)	7.741
CCn1cncc1C1CC(=O)Nc2c1c(C)nn2C (stereo not given)	-2.495
CCCc1cc(C(=O)NCCCn2nnc3ccccc32)no1	2.161
Cc1c(C(=O)N2CCC(O)(CN(C)C)C2)c2cc(O)ccc2n1C (stereo not given)	-4.838
COc1ccc(C#N)cc1CSCCN1CCOCC1	-1.196
CN(Cc1ncc[nH]1)CC(c1cccs1)N1CCOCC1 (stereo not given)	-1.486
c1ccc2c(c1)CC(N1CCCN(Cc3cccc4nonc34)CC1)C2	-60.59
COCCn1cc(C(=O)N2CCCC2c2cccc(C)c2)ccc1=O (stereo not given)	1.918
Cc1nsc(NCCNS(=O)(=O)c2ccccc2)n1	-9.26
CCOCCOC(C)C(=O)Nc1ccc2[nH]c(C)cc2c1 (stereo not given)	4.03
CCN(CC)Cc1cc(C(=O)N2CCCC(O)(CO)C2)c(C)o1 (stereo not given)	4.357
CN(CCCc1cnn(C)c1)C(=O)C1CCN(C(=O)C2CCC2)CC1	14.43
CC(NCc1cccc(NC(=O)C2CCCCC2)c1)c1cnn(C)c1 (stereo not given)	104.4
O=C(COc1ccc(Cl)cc1)N1CCN(c2cnccn2)CC1	138.2
CC(C)(C)c1cnc(CNCC2CCCN2c2cccnn2)o1 (stereo not given)	10.11
Cc1cc(C(N)=O)ccc1NC(=O)c1nc(N2CCCC2)ncc1Cl	-12.29
c1ccn2c(SCC3CN=C(N4CCOCC4)S3)ncc2c1 (stereo not given)	6.715
